Growth data for seven molecules are collected here from PubChem BioAssay (NCI).

The panel holds about 83,000 compounds, 20% with a hit somewhere; the sample as a whole holds those more often.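 Note: values are percent growth. 100 is the growth of untreated cells, values between 100 and 0 indicate rising inhibition; between -100 and 0 indicates cell death.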 Values without a mark were called inactive. The source made the active and inactive calls. How the source made its calls: active means growth percent below 10; inactive means the rest.

Among the test systems are DU-145 prostate; K-562 leukemia; MALME-3M melanoma; MDA-MB-231 breast; RXF 393 renal; SF-268 CNS; SF-295 CNS; SF-539 CNS; UACC-257 melanoma; M14 melanoma; HCT-15 colon; HT29 colon; SNB-75 CNS; SNB-19 CNS; U251 CNS; PC-3 prostate; SK-MEL-5 melanoma; UACC-62 melanoma; LOX IMVI melanoma; SK-MEL-28 melanoma.
What all share (assay): NCI-60 one-dose screen, 48 h (100 = growth as untreated, 0 = no growth, -100 = all killed)
Holding throughout (settings): 10 µM unless noted

On to `Fc1ccc(Cn2cc(CSc3nc4ccccc4o3)nn2)cc1`, for which the growth in the test with DU-145 prostate was 108%; in the test with K-562 leukemia, 95.3%; in the test on MALME-3M melanoma it was 107%; in the test with MDA-MB-231 breast it was 97.1%; in the test on RXF 393 renal it was 105%; with SF-268 CNS it was 95.4%. The growth is 97% in the test with SF-295 CNS; 100% in the test with SF-539 CNS; 105% with UACC-257 melanoma; 97% in the test with M14 melanoma; 104% in the test on HCT-15 colon; 99.8% in the test on HT29 colon. The growth with SNB-75 CNS is 92.2%; in the test on SNB-19 CNS it was 92.5%; in the test with U251 CNS, 105%; with PC-3 prostate, 98.3%; in the test with SK-MEL-5 melanoma it was 110%; with UACC-62 melanoma it was 84.3%. Also, the growth in the test on LOX IMVI melanoma is 107%; in the test with SK-MEL-28 melanoma it was 98.9%.

With `COc1ccc2nc(Cl)c(/C=C3\CC(c4ccccc4)=NN(c4ccccc4)C3=O)cc2c1`, the growth is 76.8% with DU-145 prostate; 83.9% in the test on K-562 leukemia; 45.2% in the test on MALME-3M melanoma; 51.7% in the test on MDA-MB-231 breast; 10.9% in the test with RXF 393 renal; 51.9% in the test on SF-268 CNS. For the same molecule, the growth in the test on SF-295 CNS was 62.6%; in the test on SF-539 CNS it was 13.1%; in the test on UACC-257 melanoma, 75.2%; in the test on M14 melanoma it was 94.1%; with HCT-15 colon, 84.5%; in the test with HT29 colon it was 82.5%. Besides, the growth in the test on SNB-75 CNS is 19.8%; in the test on SNB-19 CNS it was 20.3%; in the test on U251 CNS it was 55.6%; in the test on PC-3 prostate, 66.1%; with SK-MEL-5 melanoma it was 78.2%; with UACC-62 melanoma, 71.8%. Moreover, the growth was 78.3% with LOX IMVI melanoma and 85.8% with SK-MEL-28 melanoma.

As to `O=C(/C=C(O)/C=C/c1cccc2[nH]ccc12)/C=C/c1cccc2[nH]ccc12`, the growth is 95.6% with DU-145 prostate; 14.5% in the test with K-562 leukemia; 69.4% in the test with MALME-3M melanoma; 73.8% in the test with MDA-MB-231 breast; 87.4% in the test with RXF 393 renal; 89.5% in the test with SF-268 CNS. Moreover, the growth with SF-295 CNS was 95.5%; in the test on SF-539 CNS it was 90.4%; with UACC-257 melanoma, 86.4%; in the test on M14 melanoma it was 38.9%; in the test on HCT-15 colon it was 61.5%; in the test on HT29 colon it was 38.4%. Moreover, the growth in the test with SNB-75 CNS is 92.2%; with SNB-19 CNS it was 72.6%; in the test with U251 CNS it was 45.2%; in the test on PC-3 prostate it was 66.8%; in the test on SK-MEL-5 melanoma, 76%; in the test on UACC-62 melanoma it was 68%. Besides, the growth in the test on LOX IMVI melanoma was 63.7%; with SK-MEL-28 melanoma, 97.6%.

For `CC(C)=CCNc1ncnc2c1ncn2C1OC(CO)C(O)C1O` (stereo not given), the growth is -89.4% [1 mM] (active) in the test with DU-145 prostate; 7.4% [1 mM] (active) with K-562 leukemia; 32.4% [1 mM] with MALME-3M melanoma; -54.7% [1 mM] (active) in the test on MDA-MB-231 breast; -71.2% [1 mM] (active) in the test with RXF 393 renal; 4.72% [1 mM] (active) with SF-268 CNS. In addition, the growth in the test with SF-295 CNS was -24.2% [1 mM] (active); in the test on SF-539 CNS it was -41.8% [1 mM] (active); with UACC-257 melanoma, 92.7% [1 mM]; with M14 melanoma it was 26.9% [1 mM]; in the test on HCT-15 colon, -49.7% [1 mM] (active); with HT29 colon, -5.71% [1 mM] (active). The growth is -32.6% [1 mM] (active) in the test with SNB-75 CNS; 13.5% [1 mM] with SNB-19 CNS; 35.2% [1 mM] with U251 CNS; -25.8% [1 mM] (active) in the test with PC-3 prostate; 49.4% [1 mM] with SK-MEL-5 melanoma; 27.5% [1 mM] in the test on UACC-62 melanoma. Also, the growth in the test on LOX IMVI melanoma is -96.7% [1 mM] (active); in the test with SK-MEL-28 melanoma, 79.5% [1 mM].

In the case of `COc1ccc(NC(=O)Nc2ccc(OCCCCCC(=O)NO)cc2)cc1`, the growth in the test on DU-145 prostate is 106%; in the test with K-562 leukemia it was 88.3%; in the test with MALME-3M melanoma, 97.5%; in the test with MDA-MB-231 breast, 105%; in the test on RXF 393 renal, 98.3%; in the test on SF-268 CNS it was 101%. Besides, the growth with SF-295 CNS was 109%; in the test with SF-539 CNS it was 103%; in the test on UACC-257 melanoma, 73.4%; in the test with M14 melanoma, 95.3%; in the test with HCT-15 colon, 117%; in the test on HT29 colon it was 88.8%. In addition, the growth is 93.2% in the test on SNB-75 CNS; 102% with SNB-19 CNS; 101% with U251 CNS; 97.8% in the test on PC-3 prostate; 104% in the test with SK-MEL-5 melanoma; 89.4% with UACC-62 melanoma. For the same molecule, the growth in the test with LOX IMVI melanoma was 96.4%; with SK-MEL-28 melanoma, 103%.

Consider `Cc1nc2c(c(=O)[nH]1)C(c1ccccc1)c1ccc3ccccc3c1O2` (stereo not given), for which the growth is 56.2% in the test on DU-145 prostate; 11.9% in the test with K-562 leukemia; 60.9% in the test on MALME-3M melanoma; 46.6% in the test with MDA-MB-231 breast; 27.6% with RXF 393 renal; 38.2% with SF-268 CNS. Also, the growth in the test on SF-295 CNS was 22.8%; in the test on SF-539 CNS, 14.5%; in the test on UACC-257 melanoma, 34.5%; with M14 melanoma it was 22.2%; with HCT-15 colon, 23.4%; with HT29 colon it was 84.5%. Also, the growth in the test with SNB-75 CNS was 13.1%; with SNB-19 CNS it was 30.8%; in the test with U251 CNS it was 26.1%; in the test with PC-3 prostate, 19.7%; in the test on SK-MEL-5 melanoma it was 36.8%; in the test with UACC-62 melanoma, 30.4%. The growth is 35.2% with LOX IMVI melanoma and 57.7% in the test with SK-MEL-28 melanoma.

For the molecule `C=C1C(=O)O[C@H]2[C@H]1CC/C(COC(=O)CSCSCC(=O)OC/C1=C/CC[C@@]3(C)O[C@H]3[C@H]3OC(=O)C(=C)[C@@H]3CC1)=C\CC[C@@]1(C)O[C@@H]21`, the growth with DU-145 prostate is 28.3%; in the test on K-562 leukemia, 3.55% (active); in the test on MALME-3M melanoma it was -4.65% (active); in the test on MDA-MB-231 breast it was -27.9% (active); with RXF 393 renal it was -86.7% (active); with SF-268 CNS, 20.7%. The growth in the test on SF-295 CNS was 70.3%; in the test with SF-539 CNS, 3.58% (active); with UACC-257 melanoma, 34.1%; with M14 melanoma, 4.26% (active); with HCT-15 colon, 0.182% (active); in the test on HT29 colon it was -3.63% (active). The growth in the test on SNB-75 CNS is 60.4%; in the test with SNB-19 CNS, 54%; in the test with U251 CNS, 10.8%; in the test on PC-3 prostate, 0.538% (active); in the test on SK-MEL-5 melanoma, 66.1%; with UACC-62 melanoma, 24.2%. The results for the growth with LOX IMVI melanoma and in the test with SK-MEL-28 melanoma were -48.5% (active) and -4.58% (active), respectively.
